Screens: PubChem, National Center for Advancing Translational Sciences (NCATS)
LASV entry inh = qHTS for Inhibitors of binding or entry into cells for Lassa Virus; Lassa virus pseudotype entry inhibition, cell reporter; Potency, µM (titrated, usually from 37.9 µM), hits mostly inhibitors; actives 1.2% (n = 300,000); AID 540256, 2011; calls by dose curve; tested in HEK293 cells; also: nearly all actives have a fitted effect of over 50% in size
VACV Venus inh = qHTS for Stage-Specific Inhibitors of Vaccinia Orthopoxvirus: Venus Reporter Primary qHTS; actives 0.46% (n = 330,000); Vaccinia virus Venus reporter expression, fluorescence; Potency, µM (titrated, usually from 36.5 µM), hits mostly inhibitors; calls by dose curve; tested in A549 cells; also: nearly all actives have a fitted effect of over 30% in size
MARV entry inh = qHTS for inhibitors of binding or entry into cells for Marburg Virus | Potency, µM (doses to about 37.8 µM), most hits filed as inhibitors | actives 1.8% (n = 300,000) | Marburg virus pseudotyped entry inhibition, cell reporter; calls by dose curve; tested in HEK293 cells
HCV inh = qHTS Assay for Inhibitors of Hepatitis C Virus (HCV). Huh7.5.1 HCVcc-Cre infection, luciferase reporter, 44 h. Potency, µM (series often up to 41.8 µM), most hits filed as inhibitors. actives 3.4% (n = 340,000). AID 651820, 2012; active = well fitted inhibition curve with a large enough effect; inconclusive = small, poorly fitted or top-dose-only effect, or another doubt; inactive = no such curve, though single readings can be large or run the other way
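Luciferase read-out (15 sec integration) after a 15 min room-temperature substrate step quantifies HCVcc-Cre infection. Cells, 1,000 per well, had compound added 4 h post-plating, then virus at ~0.5 moi, and were cultured 44 h.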
Vaccinia mCherry = qHTS for Stage-Specific Inhibitors of Vaccinia Orthopoxvirus: mCherry Reporter Primary qHTS. Vaccinia virus mCherry reporter infection, fluorescence. Potency, µM (doses to about 36.5 µM), hits mostly inhibitors. actives 0.63% (n = 310,000); calls by dose curve; tested in A549 cells; also: nearly all actives have a fitted effect of over 35% in size
Of the large screens only hits and unclear results are named; the others gave an inactive call; ! = not active in a repeat. Shown are actives, neighbours in structure and some others; about 4.6% of the full set was active somewhere.

O=C(OCCN1C(=O)c2cccc3c(N4CCOCC4)ccc(c23)C1=O)c1ccccc1Cl	LASV entry inh inconclusive, MARV entry inh 7.08µM, HCV inh inconclusive
CCOc1ccc(Cl)cc1C1=CC(=O)C[C@H](c2ccc(OC)cc2)C1	HCV inh 8.9µM (no result: LASV entry inh, MARV entry inh)
Nc1nc(Cl)nc(N(c2ccccc2)c2ccccc2)n1	none
CCCn1c(=O)n(C)c(=O)c2c(SCC(=O)Nc3cc(C)on3)nc(C(C)(C)C)nc21	HCV inh 10µM (no result: LASV entry inh, VACV Venus inh, MARV entry inh, Vaccinia mCherry)
CN(c1cccc(NC(=O)CN(c2ccc(C34CC5CC(CC(C5)C3)C4)cc2)S(C)(=O)=O)c1)S(C)(=O)=O	LASV entry inh 7.3µM, VACV Venus inh inconclusive, MARV entry inh 18µM, HCV inh inconclusive, Vaccinia mCherry inconclusive
CCOC(=O)C1=C2C=C(OCC)C=CC2OC1c1ccccc1 (stereo unspecified)	none (no result: LASV entry inh, VACV Venus inh, HCV inh, Vaccinia mCherry)
Cc1nc2ccccn2c1-c1csc(NCc2ccco2)n1	LASV entry inh inconclusive, HCV inh inconclusive (no result: VACV Venus inh, Vaccinia mCherry)
NNC(=O)Cn1c(COc2ccc(Cl)cc2)nc2ccccc21	HCV inh 11.2µM
COc1ccc(NC(=O)CSc2ccc3nc(-c4ccccc4)cn3n2)c(OC)c1	LASV entry inh inconclusive (no result: MARV entry inh, HCV inh)
COC(=O)C1CCCCN1Cc1ccc2c(c1)CN(C(=O)c1ccc(C)s1)CCO2 (stereo unspecified)	none (no result: LASV entry inh, MARV entry inh, HCV inh)
CC(C)NC(=O)C1CCC(Cn2c(=O)c3sccc3n(CC(=O)N3CCCC3)c2=O)CC1 (stereo unspecified)	none (no result: MARV entry inh, HCV inh)
Cc1ccc(SCc2nc(-c3ccc(C(=O)NCc4ccc(Cl)cc4)cc3)oc2C)cc1	none (no result: MARV entry inh, HCV inh)
CC(C)NS(=O)(=O)c1ccc(NC(=O)CCc2ccccc2)cc1	none (no result: VACV Venus inh, Vaccinia mCherry)
CCOc1ccc(/C=C/C(=O)Nc2ccc3nc(N(CC)CC)cc(C)c3c2)cc1OC	LASV entry inh inconclusive, MARV entry inh 11µM (no result: HCV inh)
Cc1nn(-c2ccccc2)c(OC(=O)c2ccc(F)cc2)c1S(=O)(=O)c1ccccc1	LASV entry inh inconclusive (no result: HCV inh)
CCCNC(=O)c1c(NC(=O)c2ccccc2F)sc2c1CCCCC2	none (no result: HCV inh)
O=C(c1ccc([N+](=O)[O-])s1)N1CCc2ccccc21	HCV inh inconclusive
COC(=O)c1ccccc1NC(=S)N(Cc1ccc2c(c1)OCO2)Cc1cc2ccc(C)cc2[nH]c1=O	MARV entry inh inconclusive, HCV inh inconclusive
COc1cc2c(cc1OC)CN(c1ccc3ccccc3n1)CC2	VACV Venus inh inconclusive, HCV inh 12.6µM, Vaccinia mCherry inconclusive
O=C(/C=C/c1ccc(O)cc1)c1ccc(NC2=C(N3CCCCC3)C(=O)c3ccccc3C2=O)cc1	LASV entry inh inconclusive, VACV Venus inh inconclusive, MARV entry inh inconclusive, HCV inh 10µM, Vaccinia mCherry 1.4µM
OC1(c2cccnc2)CCN(Cc2ccc3c(c2)CN(Cc2cccc4nccnc24)CCO3)CC1	none (no result: LASV entry inh, MARV entry inh, HCV inh)
COc1ccc(/C=N/Nc2ccc(C(=O)O)cc2)cc1OC	none (no result: LASV entry inh, VACV Venus inh, MARV entry inh, Vaccinia mCherry)
COc1ccc2nc(NC(=O)C3CCN(S(=O)(=O)c4cccs4)CC3)sc2c1	LASV entry inh 15µM, VACV Venus inh inconclusive, MARV entry inh inconclusive, HCV inh 10µM, Vaccinia mCherry inconclusive
C[C@@H]1[C@H](c2ccccc2)OCCS(=O)(=O)N1Cc1ccc(Cl)cc1	none (no result: LASV entry inh, MARV entry inh, HCV inh)
CCNS(=O)(=O)c1ccc(CCC(=O)Nc2cc(Cl)ccc2Oc2ccccc2)cc1	LASV entry inh inconclusive, VACV Venus inh inconclusive, MARV entry inh inconclusive, HCV inh 10µM, Vaccinia mCherry inconclusive
CCOc1ccccc1NC(=O)c1nnn(-c2ccc3c(c2)OCCO3)c1N	MARV entry inh inconclusive, HCV inh inconclusive, Vaccinia mCherry inconclusive
CCOC(=O)N1CCc2c(sc3c2C(=O)NC(c2ccccc2)N3)C1 (stereo unspecified)	LASV entry inh inconclusive, MARV entry inh 3.16µM (no result: Vaccinia mCherry)
CCN1CCCC1CNC(=O)c1cnn(-c2nccc(-c3cc4ccccc4o3)n2)c1C (stereo unspecified)	none (no result: LASV entry inh, MARV entry inh, HCV inh)
CC(C)n1c(SCC(=O)c2ccc3c(c2)OCCO3)nc2c1c(=O)n(C)c(=O)n2C	LASV entry inh inconclusive, HCV inh 13µM
CN(C)S(=O)(=O)c1cc(C(=O)NCc2ccccc2)c(Cl)cc1Cl	HCV inh 13µM (no result: VACV Venus inh, Vaccinia mCherry)
Cn1cc(CN2CCCC(CO)(Cc3ccccc3)C2)c2ccccc21 (stereo unspecified)	LASV entry inh inconclusive, MARV entry inh 1µM, HCV inh inconclusive
COc1ccc2oc(=O)c(-c3nc(-c4cc(OC)c(OC)c(OC)c4)no3)cc2c1	none (no result: MARV entry inh, HCV inh)
O=S(=O)(c1ccc(Br)cc1)c1nc(-c2ccco2)oc1SCc1ccccc1F	none (no result: HCV inh)
COc1ccc(CNc2nc3ccccc3n2C)c(O)c1	LASV entry inh inconclusive, MARV entry inh 11.2µM
COc1cccc(-c2cc(C(=O)Nc3cc(C)n(Cc4ccc(Cl)cc4)n3)no2)c1	MARV entry inh inconclusive, HCV inh 6.31µM (no result: VACV Venus inh, Vaccinia mCherry)
COc1ccc2cc3cc(C(=O)N4CCN(c5ccccc5F)CC4)oc3nc2c1	none (no result: HCV inh)
C[n+]1c2n(c3ccccc31)N=C(c1ccccc1)CS2	LASV entry inh inconclusive, MARV entry inh inconclusive
COC(=O)c1cc(NC(=O)CCc2c(C)nc3c(c(C)nn3C(C)(C)C)c2C)cc(C(=O)OC)c1	none (no result: HCV inh)
O=C(NCCCN1CCCC1)Nc1ccc(F)cc1	none
NC(=S)N/N=C/c1ccc(C(F)(F)F)cc1	LASV entry inh inconclusive, VACV Venus inh inconclusive, Vaccinia mCherry 1.8µM
O=C(NCCCN1CCOCC1)c1cc(-c2ccc(Cl)c(Cl)c2)on1	HCV inh 13µM
CCc1ccc(OC)c(S(=O)(=O)Nc2ccc(Cc3ccncc3)cc2)c1	LASV entry inh 13µM, MARV entry inh inconclusive, HCV inh 8.9µM, Vaccinia mCherry inconclusive
CNC(=S)Nc1cc2oc3ccccc3c2cc1OC	HCV inh 11µM, Vaccinia mCherry inconclusive
C=C(C)C1CC=C(C)/C(=N\NC(=S)Nc2ccc(C)cc2)C1 (stereo unspecified)	LASV entry inh 13µM, MARV entry inh inconclusive, HCV inh inconclusive
O=C(O)c1ccc(N/N=C/c2ccc(OC(=O)c3ccccc3Cl)cc2)cc1	LASV entry inh 0.71µM, MARV entry inh inconclusive
OC[C@H]1O[C@@H](O[C@H]2[C@H](O)[C@@H](O)[C@H](O)O[C@@H]2CO)[C@H](O)[C@@H](O)[C@@H]1O	none (no result: LASV entry inh, MARV entry inh, HCV inh)
CC(C)NS(=O)(=O)c1ccc(OCC(=O)N2CCN(c3ccccc3)CC2)cc1	none
Cc1cccc(CNC(=O)c2cnn(-c3nccc(-c4cc(C)sc4C)n3)c2C)n1	none (no result: LASV entry inh, MARV entry inh, HCV inh)
O=C(c1cc([N+](=O)[O-])cc([N+](=O)[O-])c1)N1CCCc2ccccc21	MARV entry inh 10µM
O=C(OCCN1C(=O)c2cccc3c(N4CCOCC4)ccc(c23)C1=O)c1cccc(Cl)c1	LASV entry inh inconclusive, MARV entry inh inconclusive, HCV inh 11.2µM
Fc1ccc(Nc2ncnc3sc4c(c23)CCC4)cc1	HCV inh 3.16µM (no result: LASV entry inh, VACV Venus inh, Vaccinia mCherry)
